Common to all, as to assay: DAPPL (digital affinity profiling via proximity ligation, sequencing); 10 mM Tris-HCl pH 7.5, 50 mM NaCl, 1 mM DTT, 4% glycerol, room temperature, 30 min; GST-TFs on glutathione beads, 16-mer random dsDNA library, 0.1% formaldehyde crosslink after washing; high values mean tight binding
What all share (conditions): protein: recombinant; tags: N-terminal GST; dsDNA, one strand shown

The target in one experiment is T1, ELK4 (Homo sapiens, UniProt P28324-2 1-405).
T1 sequence: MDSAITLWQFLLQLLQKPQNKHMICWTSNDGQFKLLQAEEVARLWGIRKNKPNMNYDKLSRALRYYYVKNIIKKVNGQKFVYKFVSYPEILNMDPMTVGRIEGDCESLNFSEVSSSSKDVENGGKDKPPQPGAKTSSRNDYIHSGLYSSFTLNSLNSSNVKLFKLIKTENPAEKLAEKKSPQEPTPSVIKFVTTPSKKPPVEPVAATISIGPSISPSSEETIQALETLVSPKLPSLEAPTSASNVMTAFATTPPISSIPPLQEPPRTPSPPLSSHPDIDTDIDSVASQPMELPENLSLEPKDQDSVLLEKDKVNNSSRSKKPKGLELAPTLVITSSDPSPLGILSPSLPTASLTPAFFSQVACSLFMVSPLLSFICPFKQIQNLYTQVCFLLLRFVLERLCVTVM
Put shortly: (§1)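 Human transcription factors were made in yeast as GST fusions, captured on glutathione beads and barcoded with DNA. With a tag-only sample included, the pool was incubated with 200 nmole of a random double-stranded 16-mer DNA library in Tris/NaCl/DTT/glycerol buffer at room temperature for 30 min, then crosslinked with 0.1% formaldehyde after washing, ligated by proximity, amplified and sequenced. For binding signal, each hexamer's read frequency for a factor is divided by its frequency for the tag-only sample.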

Another experiment deals with T2, ETV2 (Homo sapiens, UniProt O00321 1-342).
T2 sequence: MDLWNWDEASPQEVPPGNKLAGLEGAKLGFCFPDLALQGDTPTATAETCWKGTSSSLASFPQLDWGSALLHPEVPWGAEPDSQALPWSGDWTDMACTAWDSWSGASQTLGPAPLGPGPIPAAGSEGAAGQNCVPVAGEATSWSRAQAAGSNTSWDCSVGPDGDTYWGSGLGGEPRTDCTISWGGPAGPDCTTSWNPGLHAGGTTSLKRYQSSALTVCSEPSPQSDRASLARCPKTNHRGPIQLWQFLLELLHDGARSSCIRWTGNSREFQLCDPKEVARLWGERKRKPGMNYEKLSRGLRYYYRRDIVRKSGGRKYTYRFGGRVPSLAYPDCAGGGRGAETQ
A digest of the protocol:
as §1

The target in a further experiment is T3, ELF3 (Homo sapiens, UniProt P78545 1-371).
T3 sequence: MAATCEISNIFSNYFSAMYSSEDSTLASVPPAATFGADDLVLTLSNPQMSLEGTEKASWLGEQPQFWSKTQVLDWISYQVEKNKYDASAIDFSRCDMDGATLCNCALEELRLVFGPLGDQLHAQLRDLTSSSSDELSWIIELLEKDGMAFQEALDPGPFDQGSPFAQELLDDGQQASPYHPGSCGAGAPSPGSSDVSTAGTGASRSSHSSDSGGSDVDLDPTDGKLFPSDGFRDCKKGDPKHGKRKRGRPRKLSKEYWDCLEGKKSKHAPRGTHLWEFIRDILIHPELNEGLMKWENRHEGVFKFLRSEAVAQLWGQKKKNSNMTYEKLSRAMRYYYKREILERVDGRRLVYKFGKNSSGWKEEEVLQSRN
A digest of the protocol: as §1

A further experiment deals with ETV1 (Homo sapiens, UniProt P50549 1-477). Put shortly:
as §1

Another experiment has as its target T4, ERF (Homo sapiens, UniProt P50548 1-548).
T4 sequence: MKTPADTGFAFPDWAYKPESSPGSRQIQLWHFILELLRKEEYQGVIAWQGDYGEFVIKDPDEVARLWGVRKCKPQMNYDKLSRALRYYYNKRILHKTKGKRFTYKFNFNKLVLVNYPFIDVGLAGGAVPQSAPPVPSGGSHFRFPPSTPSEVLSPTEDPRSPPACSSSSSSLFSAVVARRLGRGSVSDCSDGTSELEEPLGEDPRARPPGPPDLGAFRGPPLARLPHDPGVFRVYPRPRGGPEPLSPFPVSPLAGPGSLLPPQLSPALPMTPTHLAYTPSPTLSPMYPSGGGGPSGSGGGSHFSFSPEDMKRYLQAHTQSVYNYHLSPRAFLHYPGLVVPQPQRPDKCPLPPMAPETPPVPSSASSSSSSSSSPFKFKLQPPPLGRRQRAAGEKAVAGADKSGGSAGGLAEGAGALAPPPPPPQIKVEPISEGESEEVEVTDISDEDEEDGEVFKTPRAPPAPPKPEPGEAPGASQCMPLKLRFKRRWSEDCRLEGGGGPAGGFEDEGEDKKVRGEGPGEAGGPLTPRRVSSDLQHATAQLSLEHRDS
A digest of the protocol:
as §1

For the next experiment, the target named is T5, ETV3L (Homo sapiens, UniProt Q6ZN32 1-361).
T5 sequence: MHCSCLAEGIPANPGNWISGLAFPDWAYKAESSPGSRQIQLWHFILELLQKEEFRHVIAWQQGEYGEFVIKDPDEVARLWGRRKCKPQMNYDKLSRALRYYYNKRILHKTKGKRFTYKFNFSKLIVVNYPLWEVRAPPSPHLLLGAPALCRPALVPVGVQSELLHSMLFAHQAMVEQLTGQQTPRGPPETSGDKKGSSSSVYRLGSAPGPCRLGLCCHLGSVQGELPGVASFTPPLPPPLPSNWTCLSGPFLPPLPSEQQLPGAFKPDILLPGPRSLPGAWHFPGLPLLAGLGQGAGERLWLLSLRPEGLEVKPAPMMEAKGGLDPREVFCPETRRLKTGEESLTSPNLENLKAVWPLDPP
A digest of the protocol: as §1

For the next experiment, the target named is T6, ETS2 (Homo sapiens, UniProt P15036 1-469).
T6 sequence: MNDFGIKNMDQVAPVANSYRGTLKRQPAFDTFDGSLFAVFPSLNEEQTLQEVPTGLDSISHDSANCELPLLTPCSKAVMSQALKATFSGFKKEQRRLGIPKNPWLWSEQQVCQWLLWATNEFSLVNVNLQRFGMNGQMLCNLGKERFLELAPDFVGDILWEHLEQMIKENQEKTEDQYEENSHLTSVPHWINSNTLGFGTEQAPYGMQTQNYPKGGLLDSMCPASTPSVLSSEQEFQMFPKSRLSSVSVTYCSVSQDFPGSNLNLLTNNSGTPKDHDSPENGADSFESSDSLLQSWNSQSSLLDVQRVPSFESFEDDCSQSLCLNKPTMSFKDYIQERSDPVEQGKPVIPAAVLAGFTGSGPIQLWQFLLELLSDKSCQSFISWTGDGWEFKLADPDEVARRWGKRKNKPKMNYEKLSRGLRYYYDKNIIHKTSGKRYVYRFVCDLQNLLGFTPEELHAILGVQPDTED
A digest of the protocol: as §1

In a further experiment the target is T7, ETV7 (Homo sapiens, UniProt Q9Y603 1-341).
T7 sequence: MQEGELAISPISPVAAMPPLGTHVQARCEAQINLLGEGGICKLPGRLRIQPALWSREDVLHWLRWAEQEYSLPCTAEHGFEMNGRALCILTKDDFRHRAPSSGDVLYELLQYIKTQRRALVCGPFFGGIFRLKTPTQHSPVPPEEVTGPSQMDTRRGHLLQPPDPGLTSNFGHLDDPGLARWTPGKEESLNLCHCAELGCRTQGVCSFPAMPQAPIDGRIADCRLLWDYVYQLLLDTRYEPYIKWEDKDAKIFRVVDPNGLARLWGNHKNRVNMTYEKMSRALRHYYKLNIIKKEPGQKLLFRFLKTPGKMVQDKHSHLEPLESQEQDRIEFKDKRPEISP
A digest of the protocol: as §1

A further experiment has as its target T8, ETV3 (Homo sapiens, UniProt P41162-2 1-143).
T8 sequence: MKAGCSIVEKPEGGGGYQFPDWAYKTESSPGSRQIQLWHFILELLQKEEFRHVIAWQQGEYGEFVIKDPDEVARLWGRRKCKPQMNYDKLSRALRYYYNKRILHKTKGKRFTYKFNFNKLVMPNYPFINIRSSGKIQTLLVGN
A digest of the protocol: as §1

The next experiment deals with ETV6 (Homo sapiens, UniProt P41212 1-452). Put shortly:
as §1

Sequence of ETV6 (P41212 whole entry): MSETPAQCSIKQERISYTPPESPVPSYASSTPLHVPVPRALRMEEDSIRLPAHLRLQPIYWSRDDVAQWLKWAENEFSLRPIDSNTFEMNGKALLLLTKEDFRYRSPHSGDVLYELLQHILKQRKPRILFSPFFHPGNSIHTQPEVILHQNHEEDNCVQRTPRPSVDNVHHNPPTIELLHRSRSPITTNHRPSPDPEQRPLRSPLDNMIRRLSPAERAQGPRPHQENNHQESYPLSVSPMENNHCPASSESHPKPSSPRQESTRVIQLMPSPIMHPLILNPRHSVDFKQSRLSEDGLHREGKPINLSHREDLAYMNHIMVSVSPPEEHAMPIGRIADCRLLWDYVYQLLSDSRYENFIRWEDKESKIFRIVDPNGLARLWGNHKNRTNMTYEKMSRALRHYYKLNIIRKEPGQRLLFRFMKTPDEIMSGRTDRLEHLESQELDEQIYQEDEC
Sequence of ETV1 (P50549 whole entry): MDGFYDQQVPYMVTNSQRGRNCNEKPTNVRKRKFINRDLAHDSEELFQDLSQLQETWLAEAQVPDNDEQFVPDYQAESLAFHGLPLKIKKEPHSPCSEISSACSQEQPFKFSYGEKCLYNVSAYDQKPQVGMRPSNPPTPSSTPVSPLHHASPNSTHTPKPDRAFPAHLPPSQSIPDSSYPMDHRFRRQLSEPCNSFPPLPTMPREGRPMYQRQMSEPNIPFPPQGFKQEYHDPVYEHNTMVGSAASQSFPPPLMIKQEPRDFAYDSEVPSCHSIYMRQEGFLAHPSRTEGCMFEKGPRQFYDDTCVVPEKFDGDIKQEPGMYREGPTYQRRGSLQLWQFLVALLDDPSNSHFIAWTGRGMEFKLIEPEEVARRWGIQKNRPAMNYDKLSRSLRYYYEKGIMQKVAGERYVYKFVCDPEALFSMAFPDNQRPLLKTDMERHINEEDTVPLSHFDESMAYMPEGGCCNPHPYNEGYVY

As for ACCCCT, the binding signal with ELK4 is 1.28 fold enrichment (6-mer frequency, TF over GST control); with ETV2 it was 1.17 fold enrichment (6-mer frequency, TF over GST control); in the experiment with ELF3 it was 1.09 fold enrichment (6-mer frequency, TF over GST control); with ETV1, 1.21 fold enrichment (6-mer frequency, TF over GST control); in the experiment with ERF, 1.06 fold enrichment (6-mer frequency, TF over GST control); with ETV3L, 1.05 fold enrichment (6-mer frequency, TF over GST control). Also, the binding signal was 1.08 fold enrichment (6-mer frequency, TF over GST control) with ETS2; 1 fold enrichment (6-mer frequency, TF over GST control) with ETV7; 1.03 fold enrichment (6-mer frequency, TF over GST control) with ETV3; 1.16 fold enrichment (6-mer frequency, TF over GST control) in the experiment with ETV6.
